# Results as given in PubChem BioAssay AID686979 (National Center for Advancing Translational Sciences (NCATS), 2013).
# About 50,000 (12%) of roughly 420,000 compounds were called active. About 26% were inconclusive and are not listed. The full list was thinned out, with actives kept by preference. Values without a mark were called inactive. Calls come from the whole dose curve; as a rule, active = well fitted inhibition curve with a large enough effect; inconclusive = small, poorly fitted or top-dose-only effect; inactive = flat fitted curve, though single readings scatter.
# Assay: qHTS for Inhibitors of human tyrosyl-DNA phosphodiesterase 1 (TDP1): qHTS in cells in presence of CPT; note: nearly all actives have a fitted effect of over 55% in size
# Conditions: chicken DT40 Tdp1-/-;hTDP1 cells + 20 nM CPT, ATP luminescence, 48 h; series mostly up to 46.2 µM; activity change, negative = growth inhibition: at the top concentration
# Method in brief: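 Cell growth measured by CellTiter-Glo luminescence after a minimum 48 h, 37 C compound exposure with 20 nM CPT in Tdp1-knockout DT40 cells stably expressing hTDP1, seeded 400/well; qHTS titration format.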
# % is set by controls: 0 for no effect and ±100 for the full control effect; potency is the fitted concentration of half-maximal effect.
SMILES,"activity change, negative = growth inhibition [%]",Potency
O=C(Nc1nnc(S(=O)(=O)N2CCOCC2)s1)c1cccc(Br)c1,-29.9,
COc1cccc(OC)c1C(=O)Nc1sc2c(c1C(N)=O)CCCC2,3.81,
Clc1cccc(N=C2NN=C(c3ccc4c(c3)OCCO4)CS2)c1,,20.6 µM (active)
Cc1ccc(SCC(=O)N2CCN(c3ccc(F)cc3)CC2)cc1,-23,
CCCn1cc(S(=O)(=O)c2ccc(C)cc2)c(=O)c2cc(OCC)ccc21,-18.5,
N#CCCN(C(=O)COC(=O)C1CCN(c2ccc(C(F)(F)F)cn2)CC1)c1ccc(F)cc1,-17.8,
O=S(=O)(c1ccc(F)cc1)N1CC=C(c2ccccc2)CC1,-1.63,
COc1ccc(OC)c(CNC(=O)C2CCCN(c3nc4ccccc4o3)C2)c1 (stereo not drawn),-4.53,
COc1cccc(COC(=O)C2CCN(S(=O)(=O)c3cccs3)CC2)c1OC,-0.942,
CN(C)c1cccc(C(=O)N2CCC(n3nccc3NC(=O)C3CCOC3)CC2)c1 (stereo not drawn),5.19,
COc1ccc(C(C)NC(=O)C2CCCC2)cc1 (stereo not drawn),28,
CCCCn1c(N)c(N(CC(C)C)C(=O)C2CSC3(C)CCC(=O)N23)c(=O)[nH]c1=O (stereo not drawn),-2.75,
O=C(COC(=O)c1n[nH]c2ccccc12)Nc1ccccc1Br,-3.17,
O=C(Cc1ccc(NC(=O)C2CCCN(C(=O)C3CCCCC3)C2)cc1)Nc1cccc(C(=O)N2CCCCC2)c1 (stereo not drawn),-13,
CC(C)Cn1cnc2c1c(=O)n(CC(O)c1ccccc1)c(=O)n2CC(C)C (stereo not drawn),-27.6,
CC1CCN(C(=O)c2ccc(S(=O)(=O)Cc3cc(F)ccc3F)c([N+](=O)[O-])c2)CC1,,6.51 µM (active)
Cc1cccc(NC(=O)CSC(N)=O)c1C,,25.9 µM (active)
Cc1ccc(S(=O)(=O)/N=C2\C=C(NS(=O)(=O)c3ccc(C)cc3)C(=O)c3ccccc32)cc1,,23.1 µM (active)
COCCNC(=O)CN(Cc1ccco1)C(=O)CCC(=O)Nc1nccs1,1.07,
COC(=O)c1c(NC(=O)CN2CCN(S(=O)(=O)c3ccccc3[N+](=O)[O-])CC2)sc2c1CCC(C)C2 (stereo not drawn),-7.69,
COC(=O)C(C)n1cnc2c(nnn2-c2ccc(F)cc2)c1=O (stereo not drawn),-5.18,
O=C(COc1ccccc1F)OCc1cc(=O)n2nc(C3CCCCC3)sc2n1,-2.79,
O=C(Nc1cc(S(=O)(=O)N2CCOCC2)ccc1Cl)c1cc(=O)c2ccccc2o1,,11.6 µM (active)

SMILES,"activity change, negative = growth inhibition [%]",Potency
O=C(CNC(=O)c1ccccc1)Oc1ccc([N+](=O)[O-])cc1,-9.37,
Cc1nn(CC(=O)NCC2CCCO2)c(=O)c2cc3ccccc3n12 (stereo not drawn),40.8,
CCc1nn(CC(=O)Nc2cccc(C)c2C)c(=O)c2cc3sccc3n12,-1.63,
CC(=O)Nc1ccc(S(=O)(=O)NNC(=O)CCc2ccccc2)cc1,4.6,
Cc1ccc(S(=O)(=O)N2CCCC(C(=O)N3CCN(C)CC3)C2)cc1 (stereo not drawn),-6.45,
Cc1sc2nc(SCCO)n(-c3ccccc3)c(=O)c2c1C,,13 µM (active)
Cc1cc(=O)n2nc(N3CCC(C(=O)Nc4c(F)c(F)c(F)c(F)c4F)CC3)sc2n1,5.78,
CCOC(=O)c1c(NC(=O)CNC2CCCc3ccccc32)sc(C(N)=O)c1C (stereo not drawn),,23.1 µM (active)
Cc1cc(C)cc(-n2ccnc2SCC(=O)Nc2nc3ccccc3s2)c1,,18.4 µM (active)
CC(=O)[C@@]12O[C@@H]1C[C@H]1[C@@H]3CC[C@H]4C[C@@H](O)CC[C@]4(C)[C@H]3CC[C@@]12C,-12.2,
Cc1cc(Oc2ccccc2)nc(N2CCOCC2)n1,-11.7,
Cc1nc(Cl)cc(N/N=C/c2ccccc2)n1,-13,
COc1ccc(C)cc1-n1c(-c2ccc(C)cc2)cc2c1CC(C)(C)CC2=O,,8.2 µM (active)
COc1cc(OC)c(C(=S)N2CCCC2)cc1OC,-22,
C=CCNC(=O)COC(=O)c1ccccc1C(=O)N(C)C1CCCCC1,-5.9,
C[C@@H]1CN([C@H](C)CO)C(=O)CCCn2nncc2CO[C@@H]1CN(C)C(=O)OCc1ccccc1,-6.45,
O=C(CSc1nc2[nH]c(=O)[nH]c(=O)c2s1)Nc1cccc(F)c1,0.666,
O=C1c2ccccc2C(=O)C1c1ccccc1F,19,
CCOC(=O)NC(=O)CSc1nnc(SCCC(=O)O)s1,3.61,
Cc1cc(C(=O)CCl)c(C)n1CC1COc2ccccc2O1 (stereo not drawn),,2.06 µM (active)
CC1CC(C)CN(CCC(=O)Nc2ccc3c(c2)CCC3)C1 (stereo not drawn),-21.1,
CCOC(=O)CNC(=O)/C(=C\c1ccc(F)cc1)NC(=O)c1ccccc1,-0.888,
O=C(O)c1cc(S(=O)(=O)Nc2ccc3cn[nH]c3c2)ccc1Br,-23,

SMILES,"activity change, negative = growth inhibition [%]",Potency
Cc1ccc2c(Cl)c(C(=O)NCCCn3ccnc3)sc2c1,-24,
CC1CCC(NC(=O)c2ccc(N3CCCC3=O)cc2)CC1 (stereo not drawn),-14.2,
COc1cc(-c2cc(C(=O)OCC(=O)Nc3ccc4c(c3)OCO4)c3ccccc3n2)cc(OC)c1OC,-18.6,
COc1ccc(C(C#N)Nc2ccc(C)cc2)cc1 (stereo not drawn),-0.292,
COC(=O)c1sccc1-n1cccc1C(=O)C(=O)N1CCCCC1,-5.51,
CCN(CC)c1ccc(NC(=O)CN2CCN(c3ccccn3)CC2)cc1,-21.9,
CC(=O)c1ccc(S(=O)(=O)NCCC(=O)N2CCN(c3ccccn3)CC2)cc1,-17.9,
Cc1cc(C)n(-c2cc(Oc3ccccc3)ncn2)n1,-11.2,
O=C(N/C(=C\c1ccc([N+](=O)[O-])cc1)C(=O)N1CCCCC1)c1ccco1,1.48,
CN(Cc1cn(Cc2ccc(C(F)(F)F)cc2)nn1)C1CN(Cc2cn(Cc3ccc(C(F)(F)F)cc3)nn2)S(=O)(=O)C1 (stereo not drawn),,6.51 µM (active)
Cn1cccc1C(C#N)c1ccccc1C#N (stereo not drawn),-1.65,
O=C(c1cccc([N+](=O)[O-])c1)N1CCN(Cc2ccccc2)CC1,11.9,
CC(=O)Nc1cccc(NC(=O)CSc2nccn2Cc2ccc(F)cc2)c1,-29,
CCc1ccccc1N1CC(c2nc3ccccc3n2CCCCOc2ccccc2)CC1=O (stereo not drawn),-23.8,
CCn1c(CNC(=O)C23CC4CC(CC(C4)C2)C3)nnc1SCC(=O)Nc1ccc(OC)cc1,-21.9,
CCCC(=O)NC(=S)Nc1ccc(CN2CCOCC2)cc1,4.02,
Cc1ccc(S(=O)(=O)CC(=O)NC(C)c2ccccc2)cc1 (stereo not drawn),8.16,
O=C(Cc1cc(=O)[nH][nH]1)N/N=C/c1ccccc1[N+](=O)[O-],-0.646,
CC1CCCCN1S(=O)(=O)c1ccc(S(=O)(=O)N(CC(=O)Nc2ccccc2)Cc2cccs2)cc1 (stereo not drawn),,25.9 µM (active)
Cn1ccc(=Nc2ccc(NC(=O)c3ccc(N=c4ccn(C)c5ccc([N+](=O)[O-])cc45)cc3)cc2)cc1,,3.66 µM (active)
CCC(=O)NC(NCC1CCCO1)C(Cl)(Cl)Cl (stereo not drawn),-12.2,
O=C(COc1ccc([N+](=O)[O-])cc1)Nc1cccc(C(=O)Nc2ccccc2C(=O)O)c1,1.45,
